The source of these data is PubChem BioAssay (Tox21).

Each structure is given as a SMILES string. Unmarked numbers belong to inactive results. Records with an inconclusive call do not appear. Active and inactive are the calls of the source. Unless noted, the call rests on the fitted dose curve; in most records, active means well fitted curve in the direction sought with a large enough effect in the repeat runs; inconclusive means weak or mixed curves; inactive means no such curve, though single readings can be large; an effect the other way counts as inactive or inconclusive.

Assay [1] in a line: qHTS assay to identify small molecule antagonists of the glucocorticoid receptor (GR) signaling pathway - cell viability counter screen (AID 720693). Further: nearly all actives have a fitted effect of over 55% in size. In general terms: qHTS replaces the single test concentration by a dilution series.
Assay [2] in a line: qHTS assay for identifying genotoxic compounds that show differential cytotoxicity against isogenic chicken DT40 cell lines with known DNA damage response pathways - Rev3 mutant cell line (AID 743014). Further: nearly all actives have a fitted effect of over 55% in size.
Assay [3] in a line: qHTS assay for identifying genotoxic compounds that show differential cytotoxicity against isogenic chicken DT40 cell lines with known DNA damage response pathways - Rad54/Ku70 mutant cell line (AID 743015). Further: nearly all actives have a fitted effect of over 60% in size.
Assay [4] in a line: qHTS assay to identify small molecule antagonists of the androgen receptor (AR) signaling pathway - cell viability counter screen (AID 743033; further: nearly all actives have a fitted effect of over 45% in size).
The target of assay [5] is Androgen receptor (Homo sapiens) (UniProt P10275). Put plainly: qHTS assay to identify small molecule antagonists of the androgen receptor (AR) signaling pathway (AID 743035; active means well fitted inhibition curve with a large enough effect in the signal ratio in the repeat runs, not every such curve was filed as active; the % refers to the signal ratio). Put shortly:
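Antagonist mode: AR-bla HEK293 cells co-treated with test compounds and agonist R1881 for 16 h at 37C, 5% CO2. Beta-lactamase activity read as FRET fluorescence after 2 h room-temperature substrate loading.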

The target is the same in assay [6]. Nature of the assay: qHTS assay to identify small molecule agonists of the androgen receptor (AR) signaling pathway using the MDA cell line (AID 743040; further: nearly all actives have a fitted effect of over 20% in size). Put shortly:
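Stable MMTV-luciferase reporter in MDA-kb2 cells; note the promoter carries GR as well as AR response elements. 16 h compound treatment, 37C, 0% CO2; ONE-Glo luminescence endpoint.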

Assay [7] can be described thus: qHTS assay to identify small molecule antagonists of the androgen receptor (AR) signaling pathway using the MDA cell line - cell viability counter screen (AID 743041; further: nearly all actives have a fitted effect of over 45% in size). Put shortly: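 Using the breast carcinoma line MDA-kb2 AR-luc, test chemicals were co-incubated with R1881 for 16 h; CellTiter-Fluor reagent, added at 15.5 h, provided a fluorescence measure of live cells.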

The target of assay [8] is Androgen receptor (Homo sapiens) (UniProt P10275). Nature of the assay: qHTS assay to identify small molecule antagonists of the androgen receptor (AR) signaling pathway using the MDA cell line (AID 743042; further: nearly all actives have a fitted effect of over 55% in size). Put shortly: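 Antagonist mode: compounds plus R1881 agonist added to MDA-kb2 AR-luc cells, incubated 16 h at 37C. Luciferase reporter luminescence quantified, with multiplexed CellTiter-Fluor readout for cell viability.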
Sequence of Androgen receptor (Homo sapiens) (P10275 whole entry, looked up): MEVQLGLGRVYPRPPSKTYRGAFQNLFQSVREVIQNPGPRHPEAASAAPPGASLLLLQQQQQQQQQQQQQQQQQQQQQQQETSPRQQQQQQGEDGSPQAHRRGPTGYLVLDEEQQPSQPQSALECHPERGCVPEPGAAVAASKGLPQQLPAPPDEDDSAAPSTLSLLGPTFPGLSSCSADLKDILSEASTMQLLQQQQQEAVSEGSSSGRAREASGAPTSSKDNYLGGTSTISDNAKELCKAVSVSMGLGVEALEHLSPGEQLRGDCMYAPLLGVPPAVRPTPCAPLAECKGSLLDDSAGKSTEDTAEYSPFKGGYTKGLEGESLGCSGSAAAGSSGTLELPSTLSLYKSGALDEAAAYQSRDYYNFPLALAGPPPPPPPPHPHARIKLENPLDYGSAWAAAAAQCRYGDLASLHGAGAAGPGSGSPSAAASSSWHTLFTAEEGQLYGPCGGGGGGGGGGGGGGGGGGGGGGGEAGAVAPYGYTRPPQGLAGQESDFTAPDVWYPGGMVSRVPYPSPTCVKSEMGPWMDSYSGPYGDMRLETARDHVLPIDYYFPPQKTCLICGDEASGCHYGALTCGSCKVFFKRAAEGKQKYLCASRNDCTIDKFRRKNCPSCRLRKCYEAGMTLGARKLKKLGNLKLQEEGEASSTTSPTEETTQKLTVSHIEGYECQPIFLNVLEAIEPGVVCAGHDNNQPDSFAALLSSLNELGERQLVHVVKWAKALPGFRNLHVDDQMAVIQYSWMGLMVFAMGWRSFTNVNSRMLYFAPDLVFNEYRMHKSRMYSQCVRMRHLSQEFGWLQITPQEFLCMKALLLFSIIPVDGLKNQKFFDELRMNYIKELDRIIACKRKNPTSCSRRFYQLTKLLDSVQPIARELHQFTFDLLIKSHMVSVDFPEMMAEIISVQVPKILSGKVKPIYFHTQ

Assay [9] can be described thus: qHTS assay to identify small molecule antagonists of the thyroid receptor (TR) signaling pathway - cell viability counter screen (AID 743064). Further: nearly all actives have a fitted effect of over 50% in size. Put shortly:
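Plate GH3.TRE-Luc cells; incubate 4 h at 37 °C; add compound, then T3 to 1 nM final; incubate 23.5 h; add CellTiter-Fluor; incubate 30 min at 37 °C, 5% CO2; read fluorescence.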

A short description of assay [10]: qHTS assay to identify small molecule antagonists of the thyroid receptor (TR) signaling pathway (AID 743065). Further: series mostly up to about 70 µM; nearly all actives have a fitted effect of over 55% in size. The procedure, abridged: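 Antagonism measured as loss of luciferase signal in GH3 cells stably carrying a TRE-luciferase reporter, co-treated with compound and T3 (1 nM final) for 23.5 h at 37 C. Viability was read in the same well by CellTiter-Fluor.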

Assay [11] deals with thyroid hormone receptor (rat, GH3 cells). Nature of the assay: qHTS assay to identify small molecule agonists of the thyroid receptor (TR) signaling pathway (AID 743066; calls by dose curve).
Assay [12] has as its target Estrogen receptor (Homo sapiens) (UniProt P03372). Put plainly: qHTS assay to identify small molecule antagonists of the estrogen receptor alpha (ER-alpha) signaling pathway (AID 743069; active means well fitted curve in the direction sought with a large enough effect in the signal ratio in the repeat runs, not every such curve was filed as active; the % refers to the signal ratio). The procedure, abridged:
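Fluorescence intensity from a beta-lactamase FRET substrate served as the read-out. Cells: HEK293 with stably integrated ER-alpha-UAS-bla reporter. Agonist 17beta-estradiol was co-added with compounds; incubation 18 hr at 37C, substrate 2 hr at room temperature.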

Assay [13] can be described thus: qHTS assay to identify small molecule antagonists of the estrogen receptor alpha (ER-alpha) signaling pathway - cell viability counter screen (AID 743074; calls by dose curve; further: nearly all actives have a fitted effect of over 45% in size).
For assay [14], the target named is Estrogen receptor (Homo sapiens) (UniProt P03372). Put plainly: qHTS assay to identify small molecule agonists of the estrogen receptor alpha (ER-alpha) signaling pathway (AID 743075; calls by dose curve).
Sequence of Estrogen receptor (Homo sapiens) (P03372 whole entry, looked up): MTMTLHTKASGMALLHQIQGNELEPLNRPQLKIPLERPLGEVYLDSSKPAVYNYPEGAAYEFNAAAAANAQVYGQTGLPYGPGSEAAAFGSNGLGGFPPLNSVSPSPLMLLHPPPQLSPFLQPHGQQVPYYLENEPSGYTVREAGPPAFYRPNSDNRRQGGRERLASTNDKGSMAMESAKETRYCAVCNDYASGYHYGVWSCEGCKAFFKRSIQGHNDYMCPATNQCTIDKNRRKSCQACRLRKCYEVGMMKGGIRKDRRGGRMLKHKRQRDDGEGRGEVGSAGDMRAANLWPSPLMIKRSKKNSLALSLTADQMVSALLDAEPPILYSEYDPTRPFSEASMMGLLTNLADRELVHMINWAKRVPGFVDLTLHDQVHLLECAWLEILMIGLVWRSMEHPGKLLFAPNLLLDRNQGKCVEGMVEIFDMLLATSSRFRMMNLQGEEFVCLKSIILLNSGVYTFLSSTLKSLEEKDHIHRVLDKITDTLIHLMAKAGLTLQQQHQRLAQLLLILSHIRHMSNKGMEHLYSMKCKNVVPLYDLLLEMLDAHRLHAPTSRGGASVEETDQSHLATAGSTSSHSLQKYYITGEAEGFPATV
Assay [15] has the same target. Put plainly: qHTS assay to identify small molecule agonists of the estrogen receptor alpha (ER-alpha) signaling pathway using the BG1 cell line (AID 743079). Further: nearly all actives have a fitted effect of over 20% in size. Further: potency means the concentration at half of the fitted maximal effect.
Assay [16] is described as follows: qHTS assay to identify small molecule antagonists of the estrogen receptor alpha (ER-alpha) signaling pathway using the BG1 cell line (AID 743080; calls by dose curve;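 further: BG1 cells stimulated with 17beta-estradiol alongside compound; series mostly up to about 70 µM; nearly all actives have a fitted effect of over 25% in size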). Put shortly:
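Readout is ONE-Glo luminescence, taken 30 min at room temperature after reagent addition, preceded by a CellTiter-Fluor viability read; BG1-Luc-4E2 cells had received compound and 17beta-estradiol for 21.5 h at 37 C.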

A short description of assay [17]: qHTS assay to identify small molecule antagonists of the estrogen receptor alpha (ER-alpha) signaling pathway using the BG1 cell line - cell viability counter screen (AID 743081).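 Further: compound given together with 17beta-estradiol as the ER stimulus; series mostly up to about 70 µM; nearly all actives have a fitted effect of over 45% in size.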
The next assay deals with Aromatase (Homo sapiens) (UniProt P11511). Put plainly: qHTS assay to identify aromatase inhibitors (AID 743083).
Sequence of Aromatase (Homo sapiens) (P11511 whole entry, looked up): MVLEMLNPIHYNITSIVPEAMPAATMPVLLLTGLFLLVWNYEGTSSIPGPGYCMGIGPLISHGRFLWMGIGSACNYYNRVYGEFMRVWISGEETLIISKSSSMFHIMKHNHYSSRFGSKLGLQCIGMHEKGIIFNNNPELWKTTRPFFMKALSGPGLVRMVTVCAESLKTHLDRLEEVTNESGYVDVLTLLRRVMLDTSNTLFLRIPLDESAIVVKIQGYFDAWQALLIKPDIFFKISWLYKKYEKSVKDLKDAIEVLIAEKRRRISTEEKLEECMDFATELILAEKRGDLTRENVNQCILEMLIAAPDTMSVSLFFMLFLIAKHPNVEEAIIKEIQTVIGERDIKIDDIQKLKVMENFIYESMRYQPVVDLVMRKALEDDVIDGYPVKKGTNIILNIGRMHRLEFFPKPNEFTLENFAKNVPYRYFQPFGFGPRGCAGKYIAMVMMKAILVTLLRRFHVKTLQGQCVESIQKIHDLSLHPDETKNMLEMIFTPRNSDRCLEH
The nature of assay [18]: qHTS assay for identifying genotoxic compounds that show differential cytotoxicity against isogenic chicken DT40 cell lines with known DNA damage response pathways - wild type cell line (AID 743012). Further: nearly all actives have a fitted effect of over 60% in size. Put shortly: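 Viability by ATP luminescence (CellTiter-Glo, 30 min RT) after 40 h compound treatment at 37 C/5% CO2, using 300 parental DNA repair-proficient DT40 cells per well.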

Regarding `CCCCNc1ccccc1`, the result in [1], in assay [4], in assay [8], in assay [13] and in assay [17] was inactive. The Potency entry in assay [2], in [3], in assay [5], in assay [6], in assay [7] and in [9] was “inactive” throughout. The Potency entry in assay [10], in [11], in assay [12], in assay [14], in assay [15] and in assay [16] was “inactive” in each case. The Potency entry with Aromatase (Homo sapiens) is “inactive”.

On to `COc1nc(C)nc(N)n1`, for which the molecule was classed as inactive in [1], in assay [4], in [13] and in [17]. For the same molecule, the Potency result in assay [2], in assay [3], in assay [7], in assay [9], in assay [10] and in assay [11] was “inactive” each time. Further, the Potency entry (in assay [12]; in assay [14]; in [16]; in the assay with Aromatase (Homo sapiens)) was “inactive” throughout.

Consider `COCc1ccc(COC)cc1`, for which the molecule was classed as inactive in assay [1], in assay [4], in assay [13] and in assay [17]. For the same molecule, the Potency result in [2], in [3], in assay [7], in [9], in assay [10] and in [11] was “inactive” throughout. In addition, the Potency entry (in assay [12]; in assay [14]; in [15]; in assay [16]; with Aromatase (Homo sapiens)) was “inactive” throughout.

Turning to `O=C1OC(=O)c2cc([N+](=O)[O-])ccc21`, the Potency result in assay [18], in [2], in assay [3], in assay [7], in [9] and in assay [10] was “inactive” in each case. Also, the Potency entry (in assay [11]; in [12]; in assay [14]; in assay [15]; in [16]; in the assay with Aromatase (Homo sapiens)) was “inactive” each time. The call in assay [4], in assay [13] and in assay [17] was inactive.

As for `NC(=O)c1ncn([C@@H]2O[C@H](CO)[C@@H](O)[C@H]2O)c1N`, the molecule was called inactive in [1], in [4], in [13] and in assay [17]. In addition, the Potency result in assay [3], in assay [7], in assay [9], in assay [10], in assay [11] and in [12] was “inactive” throughout. Moreover, the Potency result (in assay [14]; in assay [15]; in [16]; with Aromatase (Homo sapiens)) was “inactive” each time.

For `O=C(O)/C=C/c1ccc(Cn2ccnc2)cc1`, the call in [1], in assay [4], in assay [13] and in assay [17] was inactive. The Potency result (in [3]; in [7]; in assay [9]; with Aromatase (Homo sapiens)) was “inactive” each time.

In the case of `Oc1ccc2c(c1)OC[C@@H](N1CCC(O)(c3ccc(F)cc3)CC1)[C@H]2O`, the outcome in [1], in assay [4], in assay [13] and in assay [17] was inactive. The Potency entry (in assay [9]; in assay [10]; in [14]; with Aromatase (Homo sapiens)) was “inactive” each time. Besides, in assay [15], the Potency was 9.44 µM (active).

Turning to `CCn1cc(C(=O)O)c(=O)c2cc(F)c(N3CCN(C)CC3)cc21`, the molecule was called inactive in assay [1], in assay [4], in assay [13] and in assay [17]. For the same molecule, the Potency result in assay [7], in [9], in assay [10], in assay [11], in assay [14] and in assay [15] was “inactive” each time. The Potency entry (in assay [16]; with Aromatase (Homo sapiens)) was “inactive” each time.

As to `CCCCCCCCCCCl`, the Potency entry in assay [18], in assay [2], in [3], in assay [7], in [9] and in assay [10] was “inactive” throughout. The Potency entry (in assay [11]; in assay [12]; in [14]; in assay [15]; in assay [16]; with Aromatase (Homo sapiens)) was “inactive” in each case. The result in assay [4], in assay [13] and in assay [17] was inactive.

As for `COc1ccc(COC=O)cc1`, the call in [1], in assay [4], in assay [13] and in assay [17] was inactive. For the same molecule, the Potency entry in [2], in assay [3], in [10], in assay [11], in [12] and in [14] was “inactive” throughout. Besides, the Potency result (in assay [15]; in assay [16]; with Aromatase (Homo sapiens)) was “inactive” throughout.
